Source: PubChem (National Center for Advancing Translational Sciences (NCATS))
Sampled rows, rich in hits. Any-hit rate of the full collection: about 2.1%.
FUS yeast rescue = suppressors of FUS proteinopathy in yeast | Potency, µM (doses to about 76.6 µM), most hits filed as activators | actives 0.24% (n = 390,000) | S. cerevisiae FUS-expressing, growth rescue, OD600, 24 h; also: nearly all actives have a fitted effect of over 55% in size
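S. cerevisiae expressing FUS from galactose induction served as the toxicity model. Growth after 24hr at 30C, read as absorbance at 600 nm, indicates suppression of toxicity; compounds dosed at several concentrations.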
Abeta rescue = compounds reversing amyloid beta toxicity in yeast; Potency, µM (series often up to 46.1 µM), hits mostly activators; yeast expressing A-beta42, growth rescue, OD600, 48 h; response scale: 0% DMSO, 100% iron-clioquinol control; actives 0.063% (n = 410,000); also: nearly all actives have a fitted effect of over 55% in size
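Growth rescue measured by 600 nm absorbance after 48 h yeast culture at 30 C with compound. Values normalized between DMSO and an equimolar ferric chloride plus clioquinol control.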
TDP-43 yeast inh = rescues yeast growth from TDP-43 toxicity. TDP-43 expressing yeast growth rescue, BacTiter-Glo, 24 h. Potency, µM (doses to about 46.1 µM), actives largely listed as activators. actives 1.8% (n = 410,000). AID 652104; also: nearly all actives have a fitted effect of over 50% in size
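Readout is BacTiter-Glo luminescence of cell growth, so inhibitors register as activators. TDP-43-expressing yeast at OD600=0.02 in galactose medium, after raffinose pregrowth to mid-log, were incubated with compound for 24 hr at 30 deg C.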
aSyn rescue = alpha-synuclein toxicity inhibition in yeast. Potency, µM (highest dose often 46.1 µM), actives largely listed as activators. actives 0.14% (n = 370,000). Yeast expressing alpha-synuclein, growth rescue, BacTiter-Glo, 24 h; also: nearly all actives have a fitted effect of over 65% in size
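Galactose-induced alpha-syn yeast (OD600=0.02, raffinose-pregrown) + pinned cpd, 24 hr, 30 deg C; growth by BacTiter-Glo luminescence. Growth restoration scores as activation.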
Numbers stand for hits; 0 = inactive; ? = inconclusive; - = not tested or not shown; [ ] = dose if it differs, or a comment. Calls follow the shape of the dose curve; as a rule, active = well fitted curve in the direction sought with a large enough effect; inconclusive = small, poorly fitted or top-dose-only effect, or another doubt; inactive = no such curve, though single readings can be large; an effect the other way counts as inactive or inconclusive.

SMILES	FUS yeast rescue	Abeta rescue	TDP-43 yeast inh	aSyn rescue
CC(C)c1nnc(NC(=O)c2nc(S(=O)(=O)Cc3ccccc3F)ncc2Cl)s1	0	0	28µM	0
Nc1cccc2c1C(=O)N(c1ccccc1)C2=O	0	0	35.5µM	0
COc1ccccc1C1=CC(=O)C[C@H](c2ccc3c(c2)OCO3)C1	0	0	?	0
CNc1nc(N)c([N+](=O)[O-])c(Nc2ccccc2OC)n1	0	0	2.51µM	0
O=C(NCC1CC1)c1ccc2nc(-c3ccoc3)c(-c3ccoc3)nc2c1	-	-	-	0
O=C(NCCc1ccccc1)c1ccc(Cl)cc1[N+](=O)[O-]	0	0	11µM	0
O=C(CNC(=O)c1ccccc1Br)N/N=C/c1cc(Br)ccc1O	0	0	0	0
N[C@@H](Cn1ccc(=O)c(O)c1)C(=O)O	-	-	-	0
COc1cccc(CNc2nc3cc(-c4ccccc4C)sc3c(=O)n2C)c1	?	0	17.8µM	?
COc1cc(OC)cc(C(=O)Nc2sc3c(c2C(N)=O)CCC3)c1	0	0	0	3.5µM
COc1ccc(COc2cccc(C=O)c2)cc1	0	0	?	0
O=C1c2ccccc2CCC12N=NCC2c1ccc(Br)cc1 (stereo not drawn)	0	0	13µM	-
COc1ccc(OC)c(NC(=O)Cn2nc(C)c3ccccc3c2=O)c1	0	0	0	0
CCOc1ccc(CCN2C(=S)N([C@@H](CC(C)C)CN3CCC[C@@H]3CN3C(=S)NC[C@@H]3Cc3ccccc3)C[C@@H]2Cc2ccc(O)cc2)cc1	28µM	0	0	0
Cc1cccc(NC(=O)c2cc(-c3cc(C)ccc3O)n[nH]2)c1	0	0	0	0
Brc1ccc(Nc2nc(-c3cccnc3)cs2)cc1	0	0	11µM	0
CCN(CC)C(=O)CSc1nnc2nnc3cc(OC)ccc3n12	0	0	0	0
O=C(Nc1nc(-c2cccs2)c(-c2cccs2)s1)C1CCCC1	-	0	14µM	0
CC(C)Nc1ncnc2c1cnn2-c1ccccc1	0	0	?	0
Cc1cc(Nc2nc(Cl)c(Cl)cc2Cl)n(-c2ccccc2)n1	-	0	18µM	0
CCC(C)Nc1nc(-c2cccc(OC)c2O)nc2ccccc12 (stereo not drawn)	0	0	11.2µM	0
NNC(=O)C1COc2cc3ccccc3cc2O1 (stereo not drawn)	0	0	0	0
O=c1cc(CSc2ccc([N+](=O)[O-])cc2)nc2sccn12	0	0	0[9.22 µM]	16µM
CCOC(=O)[C@]12CCCC=C1N(Cc1ccc3c(c1)OCO3)C(=O)[C@H](CC(=O)NCCc1ccccc1OC)C2	0	0	0	0
CC(C)(O)CCc1c(-c2ccc(O)cc2O)oc2c3c(cc(O)c2c1=O)OC(C)(C)C=C3	?	0	13µM	0
SMILES	FUS yeast rescue	Abeta rescue	TDP-43 yeast inh	aSyn rescue
Cc1cn2c(=O)cc(COc3cccc(NC(=O)c4ccccc4Cl)c3)nc2s1	0	0	0	-
CC(=O)Nc1ccc(-c2ccnc3c2CC(C(=O)Nc2ccc4c(c2)OCO4)O3)cc1 (stereo not drawn)	?	0	0	0
COc1cccc(C(=O)N2CCN(c3nc4cc(C)cc(C)c4cc3C#N)CC2)c1	0	0	35µM	0
O=S(=O)(Nc1ccc2c(c1)OCCO2)c1ccc2oc3ccccc3c2c1	0	0	?	25.1µM
C[C@H]([C@@H](N)C(=O)N[C@@H](C(=O)O)[C@@H]1O[C@H](n2ccc(=O)[nH]c2=O)[C@@H](O)[C@H]1O)[C@@H](O)c1ccc(O)cn1	0	?	4.47µM	0
COc1cc(CNC(=O)c2cc(-c3cc(F)ccc3OC(C)C)n[nH]2)cc(OC)c1	0	0	?	0
Cc1cccc(NC(=O)CN(C)S(=O)(=O)c2ccc3c(c2)n(C)c(=O)c(=O)n3C)c1C	0	0	0	0
COc1ccc(-c2noc(=O)n2Cc2ccccc2F)cc1	0	0	13µM	0
Cc1ccc(-c2nc3cc(Cl)ccc3o2)cc1NC(=O)c1cc2ccccc2o1	0	0	0	-
O=C(N/N=C/C=C/c1ccccc1)NC1CCCCC1	0	?	18µM	?
Oc1ccccc1NCC(O)Cn1ccc2ccccc21 (stereo not drawn)	?	0	0	0
CC1CCN(c2c([N+](=O)[O-])nn(-c3ccc4c(c3)OCCO4)[n+]2[O-])CC1	?	0	12.6µM	0
Cc1nc(SCC(=O)N(C)Cc2ccco2)c2c(C)c(C)sc2n1	0	0	22µM	0
Cc1ncoc1C(=O)N1CCCC(C(=O)c2ccc(-c3ccccc3)c(F)c2)C1 (stereo not drawn)	?	0	22µM	0
Nc1cc([N+](=O)[O-])cc2oc(-c3ccccc3)cc12	0	0	35µM	0
C[C@H]1[C@@H](OC(=O)Nc2cc(Cl)ccc2Cl)CC[C@@]23CCCN2C(=O)CCC[C@@H]13	0	-	-	-
O=S(=O)(CC1NCc2cc(F)ccc21)NCCc1ccccc1 (stereo not drawn)	0	-	-	-
CCC(=O)Nc1ccc(Cl)c(NC(=S)NC(=O)c2ccco2)c1	0	0	11.2µM	0
Cc1cc(C)c(NC(=O)Cn2nc(-c3ccncc3)ccc2=O)c(C)c1	0	0	0	-
Brc1cccc(-c2nnc(SCc3ccon3)n2-c2ccccc2)c1	0	0	17.8µM	0
Cc1cnc(CNC(=O)c2csc([C@@H]3C[C@H](O)[C@@H](CO)O3)n2)cn1	0	0	0	0
O=C(C1CC1)N1CCN(c2nc3c(Cl)cccc3s2)CC1	0	0	?	-
Cc1ccc(C(=O)N/C(=C/c2cn(-c3ccccc3)nc2-c2ccccc2)C(=O)O)cc1	0	0	0	0
COP(=O)(O)C[C@@H]1CCc2cc(C)cc([C@H](CC(C)C)NC(=O)OCc3ccccc3)c2O1	0	-	-	-
O=C1c2ccccc2NC(c2ccccc2)N1Cc1ccccc1 (stereo not drawn)	0	0	16µM	0
SMILES	FUS yeast rescue	Abeta rescue	TDP-43 yeast inh	aSyn rescue
Cn1c(SCc2c(Cl)cccc2Cl)nnc1-c1cccs1	0	0	18µM	0
C=CCc1c(C)nc2c(OC)cccc2c1Cl	0	0	0	0
C[C@H](CO)N1C[C@H](C)[C@@H](CN(C)C(=O)Nc2ccc3c(c2)OCO3)Oc2c(NC(=O)Nc3ccc4c(c3)OCO4)cccc2C1=O	?	0	0	0
Cc1cc(NC(=O)CSc2nc(C)c(C)c(=O)[nH]2)no1	0	0	0	0
Oc1ccc(C[C@@H]2CNC(=S)N2CCc2cc(C(F)(F)F)cc(C(F)(F)F)c2)cc1	0	0	0	0
CCn1c2ccccc2c2cc(/C(C)=N/O)ccc21	-	0	35µM	?
Cc1cc2nc(C3CCCCC3)c(Cc3ccsc3)n2c(C)c1Br	0	0	0	3.55µM
OC[C@H]1O[C@@H](n2cnc3cncnc32)[C@H](O)[C@@H]1O	-	-	-	0
CC(C)(C)n1nc(-c2ccc(Cl)cc2)c2c(N)ncnc21	0	0	0	2.51µM
CCOc1ccccc1NC(=O)CN1CCC(NC(=O)Nc2ccccc2)CC1	0	0	0	0
